Measurements published in PubChem BioAssay AID2533 (National Center for Advancing Translational Sciences (NCATS), 2010).
“And” between values parts separate entries of the source, which are not always exact repeats. Identical values can stand only once. Results filed as inconclusive are left out. The source made the active and inactive calls. Calls follow the shape of the dose curve; as a rule, active = well fitted activation curve with a large enough effect; inconclusive = small, poorly fitted or top-dose-only effect; inactive = flat fitted curve, though single readings scatter.

What follows are molecules tested against Pyruvate kinase PKM (Homo sapiens) (UniProt P14618) (assay: Confirmation Concentration-Response Assay for Activators of Human Muscle isoform 2 Pyruvate Kinase: for Probe SAR). Details: purified PKM2, ATP generation, Kinase-Glo luminescence; series mostly up to 57.5 µM; activity change, positive = activation: at the top concentration.
How it was run: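 ATP generation was detected by luciferase-coupled luminescence (Kinase-Glo). The reaction ran for 1 hour at room temperature with 0.1 mM ADP, 0.5 mM PEP and 0.1 nM purified hPK-M2 in 50 mM imidazole, pH 7.2, with 7 mM MgCl2. The enzyme was set at intermediate activity so activators could be detected.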
Also: nearly all actives have a fitted effect of over 60% in size.
For activity change, positive = activation in this document: % of control where 0% means no effect.
Potency is read from the fitted curve at half-maximal effect.

Sequence of Pyruvate kinase PKM (Homo sapiens) (P14618 whole entry, looked up, canonical isoform): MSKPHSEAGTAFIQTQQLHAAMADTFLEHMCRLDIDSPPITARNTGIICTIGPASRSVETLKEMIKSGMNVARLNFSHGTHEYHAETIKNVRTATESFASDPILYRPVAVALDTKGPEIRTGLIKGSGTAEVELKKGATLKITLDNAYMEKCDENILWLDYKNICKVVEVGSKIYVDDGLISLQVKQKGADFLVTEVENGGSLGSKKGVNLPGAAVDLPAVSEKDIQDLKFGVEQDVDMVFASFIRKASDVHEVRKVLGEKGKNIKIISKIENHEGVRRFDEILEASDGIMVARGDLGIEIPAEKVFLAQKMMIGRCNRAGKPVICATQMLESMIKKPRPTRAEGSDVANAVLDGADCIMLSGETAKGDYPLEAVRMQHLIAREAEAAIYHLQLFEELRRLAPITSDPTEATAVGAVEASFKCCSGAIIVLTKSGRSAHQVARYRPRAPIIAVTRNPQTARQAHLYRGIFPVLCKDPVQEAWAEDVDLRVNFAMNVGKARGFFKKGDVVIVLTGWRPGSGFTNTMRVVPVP

Activity change, positive = activation, inactive:
CC(=O)Nc1cccc(OC2=NS(=O)(=O)c3ccccc32)c1 3%, COc1cc(N2C(=O)c3ccccc3C2=O)c2ncccc2c1 5.59%, O=C1c2ccccc2C(=O)N1c1cccc(O)c1 9.55%, O=C1c2ccccc2C(=O)N1c1ccc(O)cc1 11.8%, O=S1(=O)N=C(Oc2cccc(Cl)c2)c2ccccc21 10.9%, O=C1c2ccccc2C(=O)N1c1cccc2ncccc12 3.32%, O=S1(=O)N=C(Oc2ccccc2Cl)c2ccccc21 9.98%, Cc1ccccc1Nc1c(-c2ccc(Cl)s2)nc2ccccn12 1.18%, Fc1ccccc1-c1ccc(-c2nc3ccc(Cl)cn3c2Nc2ccc(Cl)cc2)o1 0.0036%, O=[S+]1([O-])N=C(Oc2cccnc2)c2ccccc21 3.92%, COc1ccc(O)cc1 7.63%, O=C1c2ccccc2C(=O)N1C1CCCCC1 8.3%, Cc1ccc(C)c(NC2=NS(=O)(=O)c3ccccc32)c1 11.5%, O=C1c2ccccc2C(=O)N1Cc1ccccn1 -5.16%, Cc1ccc(Nc2c(-c3ccsc3)nc3c(C)cccn23)cc1 14.9%, O=C1c2ccccc2C(=O)N1c1cccc(Cl)c1 6.37%, O=C1CCc2cc(S(=O)(=O)Nc3ccccc3-c3ccccc3)ccc2N1 16.8%, O=C1c2ccccc2C(=O)N1c1cnc2ccccc2c1 5.74%, COC(=O)c1ccccc1S(=O)(=O)Nc1ccc(OC)cc1 3.45%, O=S1(=O)N=C(Oc2ccc3ccccc3c2)c2ccccc21 3.06%, Cc1ccc(Nc2c(-c3ccsc3)nc3cccc(C)n23)cc1 6.9%

Potency, active:
Cc1cc2c(s1)c1cnn(Cc3cc(F)ccc3F)c(=O)c1n2C 1.12 µM, CC(=O)Nc1ccc(S(=O)(=O)N2CCN(S(=O)(=O)c3ccc4c(c3)OCCO4)CC2)cc1 1.63 µM, O=C1CCc2cc(S(=O)(=O)Nc3ccc4ccccc4c3)ccc2N1 5.17 µM, O=C1CCc2cc(S(=O)(=O)Nc3cccc(Br)c3)ccc2N1 0.259 µM, Cc1ccc(NS(=O)(=O)c2ccc3c(c2)CC(=O)N3C)cc1C 3.66 µM, CCNc1cccc(S(=O)(=O)N2CCN(S(=O)(=O)c3ccc4c(c3)OCCO4)CC2)c1 0.0819 µM, COc1cc(F)c(S(=O)(=O)N2CCN(S(=O)(=O)c3ccc(N)cc3)CC2)c(F)c1 0.13 µM, COc1cc(F)c(S(=O)(=O)N2CCCN(S(=O)(=O)c3cccc(N)c3)CC2)c(F)c1 1.16 µM and 1.46 µM, COc1ccc(-c2nc3ccccn3c2Nc2ccccc2C)cc1 14.6 µM, Nc1ccc(S(=O)(=O)N2CCCN(S(=O)(=O)c3ccc4c(c3)OCCO4)CC2)cc1 1.03 µM, Cc1ccc(Nc2c(-c3ccc(C)s3)nc3ccccn23)cc1 14.6 µM, Cc1ccc(NS(=O)(=O)c2cc3c(cc2Cl)CCC(=O)N3)cc1C 0.163 µM, Cc1ccc(NS(=O)(=O)c2cc3c(cc2C)NC(=O)CO3)cc1C 0.58 µM, Cc1ccc(NS(=O)(=O)c2ccc(F)cc2)cc1C 25.9 µM, COc1cccc(Cn2ncc3c4sc(S(C)=O)cc4n(C)c3c2=O)c1 (configuration not stated) 0.073 µM

Potency, inactive:
O=C1NS(=O)(=O)c2ccccc21
